Laboratory results reported in PubChem BioAssay (NCATS).
Inconclusive results are not listed. Unmarked numbers belong to inactive results. Activity calls are given as the source filed them. The call rests on the fitted dose curve; in most records, active means well fitted inhibition curve with a large enough effect; inconclusive means small, poorly fitted or top-dose-only effect, or effect the other way; inactive means no such curve, though single readings can be large or run the other way.

Assay: High Content Imaging Cell-Based qHTS for Inhibitors of the mTORC1 Signaling Pathway in MEF Cells (AID 2667);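 on activity change, negative = inhibition: Tsc2-/- p53-/- MEFs stably re-expressing wild-type Tsc2 exposed 24 h; plate controls were DMSO wells for no effect and rapamycin control wells for full effect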
Conditions: series mostly up to 38.3 µM; activity change, negative = inhibition: at the top concentration
In short: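 MEF (Tsc2-/-, p53-/-, WT Tsc2 re-expressed); cpd 24 h, 37 °C; PFA fix; Alexa-488 anti-p-rpS6 Ser235/236, PI, Hoechst; IN Cell imaging; Hoechst/Alexa-488 intensity ratio; % active cells, thresholds set from rapamycin and DMSO wells.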
Potency means the concentration at half of the fitted maximal effect.

Structure (SMILES) | Potency | activity change, negative = inhibition [%]
O=[N+]([O-])/C=C/c1ccc2c(c1)OCO2 | 2070 nM (active) | 
N#CCCN |  | -100
N[C@@H](Cn1ccc(=O)[nH]c1=O)C(=O)O |  | -100
Cc1cc([C@@H]2CCCN2C)on1 |  | -100
C[N+]1(C)CCc2cc3c(cc2[C@H]1[C@@H]1OC(=O)c2c1ccc1c2OCO1)OCO3 |  | -100
COc1ccc2c(c1)c(CCN1CCOCC1)c(C)n2C(=O)c1cccc(Cl)c1Cl |  | -8.16
CCNC(=O)[C@H]1O[C@@H](n2cnc3c(N)ncnc32)[C@H](O)[C@@H]1O |  | -100
C[C@@H]1O[C@@H](O[C@H]2C[C@@H](O)[C@]3(CO)[C@@H]4C(CC[C@]3(O)C2)[C@@]2(O)CC[C@H]([C@@H]3COC(=O)C3)[C@@]2(C)C[C@H]4O)[C@H](O)[C@H](O)[C@H]1O (stereo partly drawn) |  | -100
